Active and inactive are the calls of the source. Unless noted, how the calls were made is not given here.
Assays:
[1] = test system: XIP peptide (Xip251-270) binding; assay: XIP fragment 251-270 binding compounds – biochemical, small-molecule microarray, fluorescence 635/667 nm, 0.1 µg/mL protein, primary screen (AID 1182); conditions: fluorescent protein binding, 635 nm, higher = more signal, called active from +8 up or from −8 down
XIP peptide (Xip251-270) = assay: compounds binding XIP fragment 251-270 – biochemical, small-molecule microarray, fluorescence 635/667 nm, 0.5 µg/mL protein, primary screen (AID 1183); conditions: fluorescence 635 nm, higher = more signal
[2] = blood-stage malaria parasite viability loss – strain 3D7, DAPI fluorescence, 100 nL, primary screen (AID 1184);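 further: parasites grown inside human red blood cells in medium with human serum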; conditions: P. falciparum 3D7 growth, 3 d, higher = more signal
[3] = target: Homeobox protein Hox-A13 (Mus musculus) (UniProt Q62424); assay: disruptors of Hoxa13 oligonucleotide interaction – biochemical, fluorescence polarization, labeled oligonucleotide, primary screen (AID 1185); conditions: Hoxa13:DNA binding, 15 min, higher = more signal, called active from +8 up or from −8 down
[4] = blockers of DNA damage checkpoint Chk1 activation – imaging, HeLa, hydroxyurea, phospho-Chk1 antibody, percent positive cells, primary screen (AID 1186); conditions: hydroxyurea-induced phospho-Chk1 immunofluorescence imaging, higher = more signal
[5] = blockers of DNA damage checkpoint Chk1 activation – imaging, HeLa, hydroxyurea, phospho-Chk1 nuclear intensity, primary screen (AID 1187); conditions: hydroxyurea-induced phospho-Chk1 immunofluorescence imaging, higher = more signal

Homeobox protein Hox-A13 (Mus musculus), sequence (Q62424 whole entry, looked up): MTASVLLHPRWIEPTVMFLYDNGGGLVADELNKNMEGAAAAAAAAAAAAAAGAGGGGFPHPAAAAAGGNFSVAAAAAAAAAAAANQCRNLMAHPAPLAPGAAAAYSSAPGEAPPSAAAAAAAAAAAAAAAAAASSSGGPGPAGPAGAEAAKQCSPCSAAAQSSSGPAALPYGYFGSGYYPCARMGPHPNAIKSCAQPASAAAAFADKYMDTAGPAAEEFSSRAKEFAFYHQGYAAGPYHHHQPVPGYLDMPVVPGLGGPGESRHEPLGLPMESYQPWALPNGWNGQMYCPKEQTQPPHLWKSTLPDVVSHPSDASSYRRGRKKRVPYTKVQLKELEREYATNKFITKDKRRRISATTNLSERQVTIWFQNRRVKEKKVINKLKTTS

| Compound | composite z-score [1] | composite z-score (XIP peptide (Xip251-270)) | z-score [2] | z-score [3] | z-score [4] | z-score [5] |
| --- | --- | --- | --- | --- | --- | --- |
| C[N+](C)(C)CCCCNC(=O)[C@H]1C[C@H]2C(=O)N3CCC[C@H]3C(=O)N2[C@H]1c1cccc(OCCO)c1 | 0.265 (inactive) | -0.465 | 1.2 | -2.27 (inactive) | -0.302 (inactive) | -0.124 (inactive) |
| CCOC(=O)C1=C[C@@H](C(C)(C)C)N(S(=O)(=O)c2ccc(C)cc2)[C@H]1c1ccc(F)cc1 | 0.475 (inactive) | 0.106 | -1.92 | -0.636 (inactive) | -0.324 (inactive) | -0.725 (inactive) |
| C[C@@]1([C@@H](NC(=O)c2ccc(-c3ccccc3)cc2)c2ccc(Cl)cc2)C[C@H]1C1CCCCC1 | -0.223 (inactive) | 0.492 | -0.311 | -2.06 (inactive) | -0.273 (inactive) | 0.861 (inactive) |
| COc1ccc([Si](C)(C)[C@@H]2[C@@H](CCO)O[C@]3(C(=O)N(Cc4ccc(N(C=O)c5ccccc5)cc4)c4ccccc43)[C@H]2C)cc1 | -0.0075 (inactive) | -0.0404 | -2.7 | -1.54 (inactive) | -1.27 (inactive) | -1.31 (inactive) |
| O=C1c2ccccc2[C@](Cc2ccccc2I)(C(=O)NCC(F)(F)F)[C@H](c2ccc(CO)cc2)N1Cc1ccccc1Cl | 0.149 (inactive) | 0.776 | -0.562 | -4.2 (inactive) | -0.151 (inactive) | -0.557 (inactive) |
| COc1ccc(/C=C/C=O)cc1 | -0.338 (inactive) | 0.185 | 1.01 | 0.0055 (inactive) | 0.0257 (inactive) | 0.0335 (inactive) |
| C=CCN1C(=O)[C@]2(O[C@H](CCn3cc([C@H](O)c4ccccc4)nn3)[C@@H]([Si](C)(C)c3ccc(OC)cc3)[C@@H]2C)c2ccccc21 | 0.507 (inactive) | -0.579 | -1.69 | -5.68 (inactive) | -0.831 (inactive) | -0.475 (inactive) |
| C=C(CCCC)/C(=C/C[C@H](OC(=O)c1ccncc1)c1ccccc1OCCO)c1cnc2ccccc2c1 | 0.8 (inactive) | 0.575 | -2.96 | -4.41 (inactive) | 0.618 (inactive) | 0.783 (inactive) |
| CN1C(=O)C2C=CC(C(O)C#Cc3ccccc3)N(N3CCCCC3)C2C1=O (stereo not drawn) | 1.34 (inactive) | 0.84 | -0.254 | -4.72 (inactive) | -0.699 (inactive) | -0.674 (inactive) |
| CCOC(=O)C[C@H]1[C@H](OC(=O)c2ccc(-c3ccccc3)cc2)[C@@H](NC(=O)Cc2ccc(OC)cc2)c2cc(OCCCO)ccc2N1C(=O)c1ccccc1 | -0.243 (inactive) | -0.464 | -0.791 | -2.14 (inactive) | 0.2 (inactive) | 0.106 (inactive) |
| Oc1ccc2cc[n+](Cc3sc4ccccc4c3Cl)cc2c1 | 0.558 (inactive) | 0.904 | -1.11 | -4.76 (inactive) | -0.0224 (inactive) | -0.106 (inactive) |
| O=C1NC(=O)C2C1C=CC(C(O)c1cc(C(F)(F)F)cc(C(F)(F)F)c1)N2Nc1ccccn1 (stereo not drawn) | 0.604 (inactive) | 0.797 | -0.352 | -3.28 (inactive) | 0.429 (inactive) | 0.178 (inactive) |
| C=C[C@H](C)[C@@H](OC(=O)Nc1ccc(OC)cc1)c1ccc(O)c2ccccc12 | 0.863 (inactive) | 0.251 | 0.0221 | -4.35 (inactive) | -0.025 (inactive) | 0.099 (inactive) |
| CO[C@H]1O[C@H](CO)[C@@H](OC(=O)Nc2ccccc2)[C@H](OC(=O)Nc2ccccc2)[C@@H]1OC(=O)Nc1ccccc1 | 0.228 (inactive) | 0.642 | -1.43 | -6.12 (inactive) | 0.0303 (inactive) | 0.502 (inactive) |
| COc1ccc(-c2cc3c(c(-c4ccc(Oc5ccccc5)cc4)n2)[Si](C(C)C)(C(C)C)OC3)cn1 | -0.0527 (inactive) | 0.0792 | -1.34 | -1.79 (inactive) | -0.265 (inactive) | 0.0655 (inactive) |
| CC(C)N1C(=O)C[C@@](C(=O)NCC(F)(F)F)(c2ccc([N+](=O)[O-])cc2)[C@H]1c1ccc(CO)cc1 | 0.0334 (inactive) | 0.202 | -1.38 | -2.67 (inactive) | -0.317 (inactive) | -0.273 (inactive) |
| OCCCC1=CC(c2cccs2)N(Cc2cc3c(cc2Br)OCO3)CC1 (stereo not drawn) | 0.412 (inactive) | 0.435 | -1.82 | -2.36 (inactive) | 0.32 (inactive) | 0.998 (inactive) |
| CN(C)CCCCCCNC(=O)[C@H]1C[C@H]2C(=O)N[C@@H](CCCCN)C(=O)N2[C@H]1c1cccc(OCCO)c1 | 0.867 (inactive) | 0.727 | 1.05 | -2.01 (inactive) | -0.198 (inactive) | -0.0886 (inactive) |
